In PubChem BioAssay (NCATS):
“And” between values parts separate entries of the source, which are not always exact repeats. Equal values may be shown once. Results filed as inconclusive are left out. The source made the active and inactive calls. Calls come from the whole dose curve; as a rule, active = well fitted inhibition curve with a large enough effect; inconclusive = small, poorly fitted or top-dose-only effect; inactive = flat fitted curve, though single readings scatter.

Assays:
CRL-7250 = normal cell line; assay: Cytotoxic Profiling of Annotated Libraries Using Quantitative High-Throughput Screening (AID 1296008); conditions: Five cell lines viability, CellTiter-Glo ATP luminescence, 48-72 h; max response: stronger effect = lower value; for max response: % is set by controls: 0 for no effect and ±100 for the full control effect
Method in brief: (§1)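 Cytotoxicity was measured as CellTiter-Glo ATP luminescence, read after 10 min at room temperature. Compound treatment of the cells lasted 48 or 72 hr at 37 degrees Celsius in a qHTS format.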

HEK293 = assay: as above; conditions: Five cell lines viability, CellTiter-Glo ATP luminescence, 48-72 h; max response: stronger effect = lower value
Method in brief: as §1

HaCat [1] = assay: as above; conditions: Five cell lines viability, CellTiter-Glo ATP luminescence, 48-72 h; max response: stronger effect = lower value
Method in brief: as §1

KB-3-1 = assay: as above; conditions: Five cell lines viability, CellTiter-Glo ATP luminescence, 48-72 h; max response: stronger effect = lower value
Method in brief: as §1

NIH3T3 [2] = assay: as above; conditions: Five cell lines viability, CellTiter-Glo ATP luminescence, 48-72 h; max response: stronger effect = lower value
Method in brief: as §1

HACAT [3] = assay: qHTS assay to identify novel small-molecules to repurpose for Merkel cell carcinoma treatment (AID 1296009); conditions: MCC and control cell lines, CellTiter-Glo viability, 72 h; at 44.8 µM (top of the series) unless noted
Method in brief: (§2)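 Cell viability measured by CellTiter-Glo following 72 hr compound treatment at 37 degree celsius, with NPC and MIPE libraries tested in 8- and 11-point concentration series.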

HEK293T = assay: as above; conditions: MCC and control cell lines, CellTiter-Glo viability, 72 h; at 44.8 µM (top of the series)
Method in brief: as §2

MCC-13 = assay: as above; conditions: MCC and control cell lines, CellTiter-Glo viability, 72 h; series mostly up to 46 µM
Method in brief: as §2

MCC-26 = assay: as above; conditions: MCC and control cell lines, CellTiter-Glo viability, 72 h; series mostly up to 46 µM
Method in brief: as §2

NIH3T3 [4] = assay: as above; conditions: MCC and control cell lines, CellTiter-Glo viability, 72 h; at 44.8 µM (top of the series) unless noted
Method in brief: as §2

UISO = assay: as above; conditions: MCC and control cell lines, CellTiter-Glo viability, 72 h; series mostly up to 46 µM
Method in brief: as §2

MKL-1 = assay: as above; conditions: MCC and control cell lines, CellTiter-Glo viability, 72 h; series mostly up to 46 µM
Method in brief: as §2

MKL-2 = assay: as above; conditions: MCC and control cell lines, CellTiter-Glo viability, 72 h; series mostly up to 46 µM
Method in brief: as §2

PC26 = assay: qHTS profiling for inhibitors of Plasmodium falciparum proliferation (AID 504749); conditions: P. falciparum in erythrocytes, SYBR Green DNA, 72 h; series mostly up to 28.7 µM
Method in brief: (§3)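 In a 72 h erythrocytic culture (37 C, humidified, 5% CO2) at 2.5% hematocrit and 0.3% starting parasitemia, compounds were tested; SYBR Green I in detergent lysis buffer stained parasite DNA overnight.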

PC49 = assay: as above; conditions: P. falciparum in erythrocytes, SYBR Green DNA, 72 h; series mostly up to 28.7 µM
Method in brief: as §3

SC27B = assay: as above; conditions: P. falciparum in erythrocytes, SYBR Green DNA, 72 h; series mostly up to 28.7 µM
Method in brief: as §3

TAB109 = assay: as above; conditions: P. falciparum in erythrocytes, SYBR Green DNA, 72 h; series mostly up to 28.7 µM
Method in brief: as §3

TAB113 = assay: as above; conditions: P. falciparum in erythrocytes, SYBR Green DNA, 72 h; series mostly up to 28.7 µM
Method in brief: as §3

TAB165 = assay: as above; conditions: P. falciparum in erythrocytes, SYBR Green DNA, 72 h; series mostly up to 28.7 µM
Method in brief: as §3

W2 = assay: as above; conditions: P. falciparum in erythrocytes, SYBR Green DNA, 72 h; series mostly up to 28.7 µM
Method in brief: as §3
Note: nearly all actives have a fitted effect of over 60% in size.
Potency is the fitted concentration of half-maximal effect.

O=C(Nc1nc2ccccc2n1CCN1CCOCC1)c1cccc([N+](=O)[O-])c1
inactive: outcome (CRL-7250) | outcome (HEK293) | outcome (HaCat [1]) | max response (KB-3-1) 4.26% | outcome (NIH3T3 [2]) | outcome (HACAT [3]) | outcome (HEK293T) | Potency (MCC-13) | Potency (MCC-26) | outcome (NIH3T3 [4]) | Potency (UISO)

CS(=O)(=O)Oc1ccc2c(NC(N)=O)c(C(=O)c3ccc(Cl)cc3Cl)oc2c1
active: Potency (MKL-1) 8330 nM | Potency (MKL-2) 2960 nM
inactive: outcome (CRL-7250) | max response (HEK293) 3.62% | outcome (HaCat [1]) | max response (KB-3-1) 0.867% | max response (NIH3T3 [2]) -0.156% | outcome (HACAT [3]) | Potency (MCC-13) | Potency (MCC-26) | Potency (UISO)

O=c1[nH]c(-c2ccc(C(F)(F)F)cc2)nc2c1CSCC2
inactive: max response (CRL-7250) -16.3% | max response (HEK293) 1.09% | max response (HaCat [1]) -17.6% and -9.05% | max response (KB-3-1) 9.93% | outcome (KB-3-1) | max response (NIH3T3 [2]) -7.54% | Potency (MCC-13) | Potency (MCC-26) | Potency (MKL-1) | Potency (MKL-2)

CCN(c1ccccc1)c1cc(NC)[n+](C)c(C)n1
inactive: max response (CRL-7250) -1.6% | max response (HEK293) 1.35% | outcome (HaCat [1]) | max response (KB-3-1) 7.88% | max response (NIH3T3 [2]) -7.55% | outcome (HACAT [3]) | Potency (MCC-13) | Potency (MCC-26) | Potency (MKL-1) | Potency (MKL-2) | Potency (UISO)

OC(CN1CCC(Cc2ccc(F)cc2)CC1)c1ccc(Cl)cc1 (stereo not drawn)
inactive: max response (CRL-7250) 0.243% and -6.71% | max response (HEK293) -10.6% and 0.0097% | max response (HaCat [1]) 0.0814% | outcome (HaCat [1]) | max response (KB-3-1) -3.87% and 8.37% | max response (NIH3T3 [2]) 0.966% and 1.02% | outcome (HACAT [3]) | Potency (MCC-13) | Potency (MCC-26) | Potency (MKL-1) | Potency (MKL-2) | Potency (UISO)
active: Potency (PC26) 1510 nM | Potency (PC49) 1580 nM | Potency (SC27B) 1580 nM | Potency (TAB109) 1780 nM | Potency (TAB113) 1410 nM | Potency (TAB165) 1260 nM | Potency (W2) 379 nM

NCCCC(N)(C(=O)O)C(F)F (stereo not drawn)
inactive: Potency (PC26) | Potency (PC49) | Potency (SC27B) | Potency (TAB109) | Potency (TAB113) | Potency (TAB165) | Potency (W2) | max response (CRL-7250) -1.33% and -4.78% | max response (HEK293) -1.85% and -25.2% | max response (HaCat [1]) -8.41% | outcome (HaCat [1]) | max response (KB-3-1) -4.94% and 7.79% | max response (NIH3T3 [2]) -17.4% | outcome (HACAT [3]) | Potency (MCC-13) | Potency (MCC-26) | Potency (MKL-1) | Potency (MKL-2) | Potency (UISO)

O=C(NOC[C@H](O)CO)c1ccc(F)c(F)c1Nc1ccc(I)cc1F
active: Potency (CRL-7250) 3.32 µM and 3.66 µM | Potency (HaCat [1]) 8.33 µM and 23.1 nM | Potency (NIH3T3 [2]) 6510 nM
inactive: outcome (HEK293) | max response (KB-3-1) 4.78% and 5.99% | outcome (HEK293T) | Potency (MCC-26)
